Test systems include NCI-H23 lung; NCI-H226 lung; NCI-H322M lung; HOP-62 NSCLC; NCI-H460 lung; HOP-92 NSCLC; NCI-H522 lung; A549/ATCC NSCLC; 786-0 renal; COLO 205 colon; DU-145 prostate; K-562 leukemia; MALME-3M melanoma; MDA-MB-231 breast; RXF 393 renal; SF-268 CNS; SF-295 CNS; SF-539 CNS; UACC-257 melanoma; M14 melanoma.
Common to all, as to assay: NCI-60 one-dose screen, 48 h (100 = growth as untreated, 0 = no growth, -100 = all killed)
What all share (details): 10 µM

In PubChem BioAssay (NCI) one finds growth data, which are given here for 8 molecules.

Compounds without any hit were thinned out: in the full panel of roughly 83,000, 20% have a hit.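 A percent growth of 40 corresponds to 60% growth inhibition; 0 means no net growth; -100 means all cells died. Active threshold: below 10.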 Unmarked numbers belong to inactive results. Calls of active or inactive are those of the source.

In the case of `COc1cccc2c1O/C(=C\c1ccc([N+](=O)[O-])s1)C2=O`, the growth was 71.8% with NCI-H23 lung; 97.1% with NCI-H226 lung; 82% in the experiment with NCI-H322M lung; 92.4% in the experiment on HOP-62 NSCLC; 70.9% in the experiment on NCI-H460 lung; 14.6% with HOP-92 NSCLC. In addition, the growth was -65% (active) in the experiment on NCI-H522 lung; 78.5% with A549/ATCC NSCLC; 103% with 786-0 renal; 67.3% with COLO 205 colon; 80.4% with DU-145 prostate; 8.38% (active) with K-562 leukemia. Moreover, the growth in the experiment with MALME-3M melanoma was 88.6%; with MDA-MB-231 breast, 55.4%; in the experiment with RXF 393 renal it was 25.7%; with SF-268 CNS, 12.5%; with SF-295 CNS, 97.2%; with SF-539 CNS, 55.7%. The growth in the experiment on UACC-257 melanoma is 65.2%; in the experiment on M14 melanoma, 48.1%.
As to `O=S(=O)(NC1c2ccccc2Oc2ccccc21)c1ccccc1`, the growth with NCI-H23 lung was 98%; with NCI-H226 lung, 95.3%; in the experiment with NCI-H322M lung, 91.6%; with HOP-62 NSCLC it was 90.1%; with NCI-H460 lung it was 107%; in the experiment on HOP-92 NSCLC, 63.8%. For the same molecule, the growth was 31.3% with NCI-H522 lung; 98.4% with A549/ATCC NSCLC; 82.1% in the experiment on 786-0 renal; 95.6% with COLO 205 colon; 112% in the experiment on DU-145 prostate; 91.3% in the experiment with K-562 leukemia. The growth was 97.8% with MALME-3M melanoma; 100% in the experiment with MDA-MB-231 breast; 86.6% with RXF 393 renal; 98.9% with SF-268 CNS; 97.8% with SF-295 CNS; 93.7% in the experiment with SF-539 CNS. The values for the growth in the experiment on UACC-257 melanoma and with M14 melanoma were 98.2% and 98.7%, respectively.
Turning to `O=C(NC1CCCC1)c1ccc(N2CCC(NCc3cccc(C(F)(F)F)c3)CC2)cc1`, the growth is 93.5% with NCI-H23 lung; 84.6% in the experiment on NCI-H226 lung; 89.1% with NCI-H322M lung; 77.4% in the experiment with HOP-62 NSCLC; 99.5% in the experiment with NCI-H460 lung; 52.7% in the experiment on HOP-92 NSCLC. For the same molecule, the growth was 93.6% with NCI-H522 lung; 93% in the experiment on A549/ATCC NSCLC; 84.3% in the experiment with 786-0 renal; 8.68% (active) in the experiment with COLO 205 colon; 91.2% with DU-145 prostate; 38% with K-562 leukemia. The growth is 70.3% in the experiment on MALME-3M melanoma; 78.1% in the experiment with MDA-MB-231 breast; 79.1% with RXF 393 renal; 90.3% with SF-268 CNS; 96.3% in the experiment with SF-295 CNS; 97.6% in the experiment on SF-539 CNS. For the same molecule, the growth in the experiment with UACC-257 melanoma is 91.3%; in the experiment with M14 melanoma, 77.5%.
For the molecule `O=C(Nc1ccc(CN2CCOCC2)cc1)c1ccc(-c2cc(Cl)ccc2Cl)o1`, the growth is 82.7% with NCI-H23 lung; 72.5% with NCI-H226 lung; 51.4% with NCI-H322M lung; 71.4% in the experiment on HOP-62 NSCLC; 5.58% (active) with NCI-H460 lung; 19.2% in the experiment on HOP-92 NSCLC. Further, the growth was 66.7% in the experiment on NCI-H522 lung; 57.3% in the experiment on A549/ATCC NSCLC; 63% in the experiment with 786-0 renal; -82.1% (active) in the experiment with COLO 205 colon; 75.4% with DU-145 prostate; -23.7% (active) in the experiment on K-562 leukemia. Moreover, the growth in the experiment with MALME-3M melanoma was -53.4% (active); in the experiment on MDA-MB-231 breast it was 9.54% (active); in the experiment on RXF 393 renal it was 38.4%; in the experiment on SF-268 CNS it was 57.8%; in the experiment with SF-295 CNS it was 57.6%; in the experiment on SF-539 CNS it was 88.3%. Moreover, the growth with UACC-257 melanoma is 49.4%; in the experiment with M14 melanoma, -44.2% (active).
For the molecule `COc1ccc(-c2cc(/C=C/C(=O)c3ccc(N)cc3)[nH]n2)cc1OC`, the growth is 51.6% with NCI-H23 lung; 82.3% in the experiment with NCI-H226 lung; 38.3% in the experiment on NCI-H322M lung; 55.4% in the experiment with HOP-62 NSCLC; 3.19% (active) in the experiment on NCI-H460 lung; 33.5% in the experiment with HOP-92 NSCLC. For the same molecule, the growth was 24.7% in the experiment on NCI-H522 lung; 32% with A549/ATCC NSCLC; 42.6% in the experiment with 786-0 renal; 27.1% in the experiment on COLO 205 colon; 22.8% in the experiment on DU-145 prostate; 24.4% in the experiment with K-562 leukemia. Moreover, the growth in the experiment with MALME-3M melanoma is 109%; with MDA-MB-231 breast, 38.8%; in the experiment on RXF 393 renal, 21.2%; in the experiment with SF-268 CNS, 18.8%; in the experiment on SF-295 CNS, 41%; in the experiment with SF-539 CNS it was 7.79% (active). The growth with UACC-257 melanoma is 126%; in the experiment on M14 melanoma, 84.4%.
For `Cc1[nH]nc2c(=S)[nH]c(=O)[nH]c12`, the growth with NCI-H23 lung was 103%; with NCI-H226 lung it was 94.3%; in the experiment with NCI-H322M lung it was 103%; in the experiment with HOP-62 NSCLC, 105%; in the experiment with NCI-H460 lung, 105%; in the experiment with HOP-92 NSCLC, 87.9%. The growth in the experiment with NCI-H522 lung is 98.7%; in the experiment on A549/ATCC NSCLC, 100%; in the experiment on 786-0 renal, 97.3%; in the experiment on COLO 205 colon, 109%; in the experiment on DU-145 prostate, 106%; with K-562 leukemia, 105%. The growth in the experiment on MALME-3M melanoma is 88.2%; in the experiment on MDA-MB-231 breast it was 104%; with RXF 393 renal, 107%; with SF-268 CNS it was 104%; in the experiment with SF-295 CNS, 91%; with SF-539 CNS, 101%. The growth in the experiment with UACC-257 melanoma is 90%; with M14 melanoma, 100%.
For `OC(CNC1CCCC1)Cn1c2ccccc2c2ccccc21` (stereo not given), the growth with NCI-H23 lung is 31%; with NCI-H226 lung, 99.5%; in the experiment with NCI-H322M lung, 51%; in the experiment with HOP-62 NSCLC it was 50.1%; with NCI-H460 lung, 8.53% (active); in the experiment with HOP-92 NSCLC, 26.2%. The growth in the experiment with NCI-H522 lung was 27.7%; with A549/ATCC NSCLC, 11.1%; in the experiment with 786-0 renal, 9.8% (active); in the experiment with COLO 205 colon it was -66.2% (active); in the experiment with DU-145 prostate, 23%; with K-562 leukemia, 3.31% (active). Also, the growth with MALME-3M melanoma is -70.8% (active); in the experiment on MDA-MB-231 breast it was -23.9% (active); in the experiment with RXF 393 renal, 31.2%; with SF-268 CNS, 44.8%; in the experiment with SF-295 CNS, -29.8% (active); with SF-539 CNS, -69.9% (active). The growth in the experiment with UACC-257 melanoma was -13.2% (active); in the experiment on M14 melanoma it was -68.1% (active).
Turning to `c1ccc(OCCC[P+](c2ccccc2)(c2ccccc2)c2ccccc2)cc1`, the growth in the experiment on NCI-H23 lung was 1.67% (active); in the experiment with NCI-H226 lung, 47.4%; with NCI-H322M lung, 20.4%; in the experiment on HOP-62 NSCLC it was 22%; in the experiment with NCI-H460 lung, 12.5%; in the experiment on HOP-92 NSCLC, -31.3% (active). Further, the growth with NCI-H522 lung was -7.37% (active); in the experiment with A549/ATCC NSCLC, 25.6%; in the experiment on 786-0 renal it was 23.1%; in the experiment on COLO 205 colon, -35.6% (active); in the experiment on DU-145 prostate it was 21.4%; in the experiment on K-562 leukemia, 1.76% (active). Moreover, the growth in the experiment with MALME-3M melanoma is 16.5%; in the experiment on MDA-MB-231 breast it was 11.9%; in the experiment with RXF 393 renal, 31.6%; with SF-268 CNS it was 18%; with SF-295 CNS, -30.7% (active); in the experiment with SF-539 CNS, 13.6%. The growth in the experiment on UACC-257 melanoma was -10.9% (active); in the experiment on M14 melanoma it was 14.1%.
